This passage reports INHIBITION results from ChEMBL document CHEMBL4513216, “Probing the Open Global Health Chemical Diversity Library for Multistage-Active Starting Points for Next-Generation Antimalarials” (ACS Infect Dis, 2020).

The campaign covered roughly 68,000 compounds. About 2,700 (4%) showed an effect of 50% or more. This excerpt belongs to a sample that is enriched for strong results.

The subject of the assay is Plasmodium berghei. The assay is described as follows: Screen against P. berghei liver stage (PbLuc), transformed with Luciferase, at 2uM. It counts as functional, HepG2. The note with it: tested at 2 uM.
As to `Cc1nc(CN2CCCC2c2noc(C3CC3)n2)nc2ccccc12` (stereo not drawn), the INHIBITION is 22.29%.
Regarding `c1cc(CN2C[C@@H]3OCCN(CCN4CCCC4)[C@@H]3C2)co1`, the INHIBITION worked out at 2.87%.
In the case of `Cc1ccc(CN2CCS(=O)(=O)C(C)(C)C2)cc1C` it was -38.39%; in that of `Cn1ccnc1CN1CCN(CC(O)c2ccc(F)c(F)c2)CC1` (stereo not drawn), 56.67%; in that of `Cc1nc(C)c(S(=O)(=O)NC(=O)c2ccoc2)s1`, 44.86%.
For `COc1ccc(-c2cn([C@H](CO)CC(C)C)nn2)cn1` the value was 79.9%; for `CNC(=O)NC(=O)CN1CCc2c(Br)ccc(F)c2C1`, -20.8%; for `NC(=O)CN1CCC(C(=O)NCCc2nc(-c3ccccc3)cs2)CC1`, -13.72%.
Turning to `O=C1CCN(C(=O)C2(c3ccc(F)cc3)CCOCC2)CCN1`, the INHIBITION came to 63.46%.
For `O=C(Cc1cccs1)N1C[C@H]2CC[C@@H](C1)N(Cc1ccccn1)C2=O` the value was 14.63%.
For `CCn1c(N)nc2cc(C(=O)N3CCC(N4CCCC4)CC3)cnc21` the value was -12.08%; for `O=C(NC1CC1)C1=CC2(CCN(CC3CC3)CC2)c2ccccc21`, 11.73%; for `CCCc1nnc(N2CCN(c3ccccc3OCC)CC2)o1`, -11.34%.
In the case of `COc1ccc(Cn2cc(C(=O)N(C)Cc3ccn[nH]3)nn2)cc1` it was 20.71%; in that of `CS(=O)(=O)NCc1cnc2n1CCN(Cc1ccoc1)CC2`, 50.17%; in that of `CNC(=O)C1CCCN(C(=O)OC)C1` (stereo not drawn), -0.28%.
For the molecule `CNc1[nH]nc(N)c1C(=O)Nc1ccccc1`, the INHIBITION was 0.86%.
As for `COc1cccc(OC2CN(C(=O)C3CCCN(C(=O)N(C)C)C3)C2)c1` (stereo not drawn), the INHIBITION is reported as 52.6%.
In the case of `Cc1nc(CN2C(=O)CC[C@@H]3[C@H]2CCN3C(=O)c2ccccn2)cs1` it was 3.46%.
On to `Cc1ccc(C(CNCc2c[nH]nc2C)N(C)C)cc1` (stereo not drawn), for which the INHIBITION came out at 30.23%.
In the case of `Cc1n[nH]c2c1C(c1ccncc1)SCC(=O)N2` (stereo not drawn) it was 19.08%.
As for `Cn1ccnc1CN1CCCN(C(=O)COC2CCCC2)CC1`, the INHIBITION is on record as 28.18%.
In the case of `Cc1ccn2c(=O)cc(CSCC(=O)Nc3nnc(C(C)C)s3)nc2c1` it was 4.89%; in that of `Cc1ccc2c(c1)C(=O)NCC1(CCN(C(=O)c3ccnn3C)CC1)O2`, 59.27%; in that of `C[C@@H](NCc1cccc(Cl)c1)c1onc(-c2ccc(F)cc2)c1C(=O)O`, 37.54%.
In the case of `CC(C(=O)N1CCOCC1)n1cc(Br)cn1` (stereo not drawn) it was 15.05%; in that of `Cn1cc(C(=O)N2CCCC(C(=O)CCc3ccccc3)C2)cn1` (stereo not drawn), 18.12%.
In the case of `COCCN1C(=O)[C@@H]2CC[C@H]1CN(c1nccc(C)n1)C2` it was -1.56%; in that of `CCCN1C[C@H](NC(=O)c2cc(C)no2)[C@@H](c2ccc(OC)cc2)C1`, 18.22%.
Turning to `Cc1cnn(CCNCC(O)COc2ccc(F)cc2)c1` (stereo not drawn), the INHIBITION was -0.05%.
For `CC(C)(O)CSCCNC(=O)c1ccc(F)cc1Cl` the value was 58.69%; for `COCCC1(CO)CCCN(Cc2ccc(C(F)(F)F)nc2)C1` (stereo not drawn), 26.66%; for `CC1=Nc2c(c(=O)[nH]n2C(C)C)C(c2ccccc2)S1` (stereo not drawn), 18.37%.
`Cc1cccc(Nc2ccc(C3CCCCN3)cn2)n1` (stereo not drawn): the INHIBITION stood at 30.53%.
Turning to `O=C(CC1CCN(c2cccnn2)CC1)Nc1nncs1`, the INHIBITION turned out to be -24.13%.
As to `CCc1cnc(C)nc1N(C)CCCc1cnn(C)c1`, the INHIBITION was -32.88%.
In the case of `CCN(Cc1cnn(C)c1)C[C@H]1CC[C@@H](Cc2ccc(OC)nc2)O1` it was -6.22%; in that of `Cn1ccnc1-c1nc(N2CCCCC2)ncc1-c1ccccc1F`, -29.24%; in that of `O=C(NCCc1ccccn1)[C@@]12CCO[C@@H]1CCN(CC1CC1)C2`, 51.81%.
As for `CS(=O)(=O)N1CCN(C(=O)c2cc(-c3cccs3)cs2)CC1`, the INHIBITION amounted to -23.8%.
In the case of `Cc1cc(C)nc(C2(C)CCCN2CCO)n1` (stereo not drawn) it was -8.85%; in that of `Cc1nc(O)c2nnn(C[C@H]3CCCN3C(=O)C3CCCC3)c2n1`, 50.32%.
With `Cc1nc(C)n(CC2CN(S(C)(=O)=O)Cc3nccn3C2)n1` (stereo not drawn), the INHIBITION is given as 26.66%.
In the case of `O=C(Cc1ccccc1Cl)Nc1cnn(C2CCOC2)c1` (stereo not drawn), the INHIBITION is 2.49%.
For `O[C@@H]1CN(Cc2cnccn2)C[C@H]1Oc1ccccc1` the value was 26.14%.
In the case of `CN(C)C[C@@H]1CCC[C@@H]2CN(c3nccc(C(F)(F)F)n3)C[C@@H]21` it was 16.87%; in that of `CCn1cc(NC(=O)NCC(C)O)cn1` (stereo not drawn), 62.13%; in that of `CC(CN1CCOCC1)NC(=O)N(C)Cc1ccc(Cl)s1` (stereo not drawn), 2.8%.
In the case of `Cc1nc(C2CCCN2C(=O)Cc2ccc3c(c2)OCO3)nc(O)c1C` (stereo not drawn) it was 22.39%; in that of `CN(Cc1ccc(Cl)s1)C(=O)NCCC(=O)N1CCCCCC1`, -12.84%.
Consider `Cc1cc(CN2C[C@@H]3COC[C@]3(COCc3csc(C)n3)C2)no1`, for which the INHIBITION was found to be 1.74%.
For `Cc1cnc(C(C)(C)NC(=O)NCc2ccc(C#N)cc2F)s1`, the INHIBITION turned out to be 16.79%.
On to `O=C(C1=CCCC1)N1CCC[C@]2(C[C@@H](OCc3ccccn3)CO2)C1`, for which the INHIBITION was 3.72%.
